From PubChem BioAssay (Tox21)
Records with an inconclusive call do not appear. Activity calls are given as the source filed them. Unless noted, the call rests on the fitted dose curve; in most records, active means well fitted curve in the direction sought with a large enough effect in the repeat runs; inconclusive means weak or mixed curves; inactive means no such curve, though single readings can be large; an effect the other way counts as inactive or inconclusive.

Tests used:
[1] = qHTS assay to identify small molecule agonists of the hypoxia (HIF-1) signaling pathway - cell viability counter screen (AID 1224844; calls by dose curve; further: nearly all actives have a fitted effect of over 50% in size)
In short: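 CellTiter-Glo luminescence read-out, 30 min RT, taken in the same wells as the beta-lactamase HRE reporter assay; HRE-bla ME-180 cells, 0.5% dialyzed FBS, 17 hr compound treatment at 37C, 5% CO2.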

[2] = qHTS assay to identify small molecule agonists of H2AX (AID 1224845; active means well fitted activation curve with a large enough effect in the signal ratio in the repeat runs, not every such curve was filed as active; the % refers to the signal ratio)
In short: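 Wild-type CHO-K1 cells plated overnight, then exposed 3 hr at 37C to compounds at 15 concentrations (0.76% DMSO). Lysed, then HTRF anti-pH2AX(S139)-cryptate/anti-H2AX-d2 detection after 24 hr at room temperature; emissions 665 and 620 nm.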

[3] = qHTS assay to identify small molecule agonists of the hypoxia (HIF-1) signaling pathway (AID 1224846; active means well fitted activation curve with a large enough effect in the signal ratio in the repeat runs, not every such curve was filed as active; the % refers to the signal ratio)
In short: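 Beta-lactamase FRET read-out (CCF4-AM substrate) from ME-180 cells carrying an HRE-driven bla reporter, after 17 hrs compound exposure at 37C/5% CO2. Cells were seeded at 2,000 per well in 0.5% dialyzed FBS medium and preincubated 5 hrs.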

[4] = qHTS assay to identify small molecule antagonists of the estrogen related receptor (ERR) signaling pathway from Tox21 library (AID 1224848); further: nearly all actives have a fitted effect of over 50% in size; further: potency means the concentration at half of the fitted maximal effect
In short: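 First, 2,000 ERR cells per well were plated and held 6 h at 37 C/5% CO2. Next, compounds in DMSO were pinned in and left 18 h at 37 C. Finally, ONE-Glo was added and luminescence read after 30 min at room temperature.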

[5] = qHTS assay to identify small molecule agonists of the estrogen related receptor (ERR) signaling pathway from Tox21 library (AID 1224849; calls by dose curve; further: nearly all actives have a fitted effect of over 15% in size); settings: ERR reporter cell line, ONE-Glo luciferase, 18 h; at 92.4 µM (top of the series) unless noted
In short: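 Luminescence readout (ONE-Glo, 30 min RT) after 18 h compound exposure at 37 C of NTP-supplied ERR reporter cells; cells were plated 6 h before compound addition by pin tool.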

[6] = qHTS RealTime-Glo MT Cell Viability Assay in HepG2 cells - 24 hour (AID 1224867); further: nearly all actives have a fitted effect of over 50% in size
In short: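 HepG2 cells (600/well) were dispensed with RealTime-Glo reagents, incubated 5 h at 37 °C, then treated with compounds in DMSO for up to 40 h. Nonlytic NanoLuc luminescence reflecting viable cells was read at each stated time point.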

[7] = qHTS RealTime-Glo MT Cell Viability Assay in HEK293 cells - 32 hour (AID 1224868); further: nearly all actives have a fitted effect of over 50% in size; further: potency means the concentration at half of the fitted maximal effect; on activity change, negative = cytotoxic: top concentration of the series differs between compounds
In short: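 HEK293 cells seeded with NanoLuc/prosubstrate reagent, rested 5 h at 37 C, then dosed and kept at 37 C up to 40 h. Nonlytic real-time luminescence from viable cells read at 0, 8, 16, 24, 32 and 40 h.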

[8] = A CellTox Green Cytotoxicity Assay to monitor cytotoxicity in HEK293 cells - 0 hour (AID 1224869); further: nearly all actives have a fitted effect of over 50% in size
In short: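 Read-out: fluorescence of a cell-impermeant cyanine dye staining DNA of dead cells, proportional to cytotoxicity. HEK293, 600 cells/well with reagent, compound (23 nL DMSO) added after 5 h; reads at 0, 8, 16, 24, 32, 40 h.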

[9] = qHTS assay to identify small molecule agonists of H2AX - cell viability counter screen (AID 1224847; calls by dose curve; further: top concentration of the series differs between compounds; nearly all actives have a fitted effect of over 30% in size)
In short: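 Read-out: CellTiter-Glo luminescence, 30 min RT. Cells: wild-type CHO-K1, 1000/well, 10% FBS, plated overnight at 37C. Treatment: 15 concentrations, 3 hr, 37C, 0.76% DMSO.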
On the % scale 0 is the no-effect control and ±100 the full control effect.

COc1cc(C)c(Cc2cnc(N)nc2N)cc1OC
inactive: Potency [1] | Potency [2] | outcome [3] | Potency [4] | activity change, positive = activation [5] -2.44% [at 42.5 µM] | outcome [6] | Potency [7] | Potency [8]

CC(C)(C)c1ccc(CCC=O)cc1
inactive: Potency [1] | Potency [2] | outcome [3] | Potency [9] | outcome [6] | Potency [7] | Potency [8]

CCCc1nc(C)c2c(=O)[nH]c(-c3cc(S(=O)(=O)N4CCN(CC)CC4)ccc3OCC)nn12
inactive: Potency [1] | Potency [2] | Potency [9] | outcome [6] | Potency [7] | Potency [8]

Cc1nc2sccn2c(=O)c1CCN1CCC(=C(c2ccc(F)cc2)c2ccc(F)cc2)CC1
inactive: Potency [2] | outcome [3] | activity change, positive = activation [5] -44.9% [at 42.5 µM] | outcome [6] | Potency [8]
active: Potency [4] 26.6 µM | Potency [7] 3.38 µM

CC(=O)CC/C=C(\C)CC/C=C(\C)CC/C=C(\C)CCC=C(C)C
inactive: Potency [1] | Potency [2] | Potency [9] | outcome [6] | Potency [7] | Potency [8]

O=C1c2ccccc2C(=O)C1c1ccc2cc(S(=O)(=O)O)cc(S(=O)(=O)O)c2n1
inactive: Potency [4] | outcome [6] | Potency [7] | Potency [8]

Clc1cc(Cl)c2c(c1)N=C1CCCCCN1C2
inactive: Potency [1] | Potency [2] | outcome [3] | Potency [4] | outcome [6] | Potency [8]

O=c1[nH]nc(-c2ccc([N+](=O)[O-])o2)o1
inactive: Potency [1] | outcome [3] | activity change, positive = activation [5] -20.3% | outcome [6] | Potency [7] | Potency [8]

Oc1ccc(CCNCCCCCCNCCc2ccccc2)cc1O
active: Potency [7] 26.8 µM
inactive: outcome [3] | Potency [9] | outcome [6] | Potency [8]

O=C(O)CCc1nc2ccccc2[nH]1
inactive: Potency [1] | Potency [2] | outcome [3] | Potency [9] | outcome [6] | Potency [7] | Potency [8]

O=C(O)c1ccc2c(c1)nc(C(=O)NC1CCN(C3CC3)CC1)n2Cc1cc(-c2ccc(Cl)s2)on1
inactive: activity change, negative = cytotoxicity [9] -8.48% [at 31.6 µM] | activity change, negative = cytotoxicity [6] -0.892% [at 15.8 µM] | activity change, negative = cytotoxic [7] -0.224% [at 15.8 µM] | cytotoxicity [8] -5.57% [at 15.8 µM]

SCCOCCOCCS
inactive: Potency [1] | outcome [3] | Potency [9] | outcome [6] | Potency [7] | Potency [8]

CC/C=C/CCO
inactive: Potency [2] | Potency [4] | activity change, positive = activation [5] 5.37% | outcome [6] | Potency [7] | Potency [8]

CC[C@H](NC(C)C)[C@H](O)c1ccc(O)c2[nH]c(=O)ccc12
inactive: Potency [1] | Potency [2] | Potency [9] | Potency [4] | activity change, positive = activation [5] 4.6% [at 42.5 µM] | outcome [6] | Potency [7] | Potency [8]

O=C(c1ccc(Cl)cc1)c1ccc(Cl)cc1
inactive: Potency [1] | Potency [2] | outcome [3] | outcome [6] | Potency [7] | Potency [8]

C[C@]12CCC(=O)C=C1[C@@H]1C[C@@H]1[C@H]1[C@@H]3[C@@H]4C[C@@H]4[C@@]4(CCC(=O)O4)[C@@]3(C)CC[C@@H]12
inactive: Potency [1] | Potency [2] | outcome [3] | activity change, positive = activation [5] -43.4% [at 42.5 µM] | outcome [6] | Potency [8]
active: Potency [4] 26.6 µM
